Data taken from PubChem BioAssay AID1159580 (chemical genetic matrix, 2015).
Out of some 5,500 compounds screened, about 2,000 (36%) were called active. Inconclusive results (about 18%) are left out. Cut-off read from the data, not from the text of the source: active = normalized growth mostly below about 0.91 (no sharp cut-off); inconclusive = no clear call, values can overlap the other calls; inactive = mostly above about 0.92. This is one part of the list.

Assay: chemical genetic growth profiling, strain panel (AID 1159580);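 note: tested at 20 µM; growth read once vehicle control cultures reached saturation at 30 °C; 1 = growth at the plate median or of vehicle wells; lower values mean less growth of the strain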
Conditions: S. cerevisiae deletion strains, growth OD
[1] = locus YAL021C, strain ccr4, stronger effect = lower value
[2] = locus YAL026C, strain drs2, stronger effect = lower value
[3] = locus YAL030W, strain snc1, stronger effect = lower value
[4] = locus YBL061C, strain skt5, stronger effect = lower value
[5] = locus YBR009C, strain hhf1, stronger effect = lower value
[6] = locus YBR023C, strain chs3, stronger effect = lower value
[7] = locus YBR171W, strain sec66, stronger effect = lower value
[8] = locus YBR231C, strain swc5, stronger effect = lower value
[9] = locus YBR279W, strain paf1, stronger effect = lower value
[10] = locus YCL011C, strain gbp2, stronger effect = lower value
[11] = locus YCL016C, strain dcc1, stronger effect = lower value
[12] = locus YCL061C, strain MRC1, stronger effect = lower value
[13] = locus YCL069W, strain vba3, stronger effect = lower value
[14] = locus YCR088W, strain abp1, stronger effect = lower value
[15] = locus YDL005C, strain med2, stronger effect = lower value
[16] = locus YDL040C, strain nat1, stronger effect = lower value
[17] = locus YDR001C, strain nth1, stronger effect = lower value
[18] = locus YDR069C, strain doa4, stronger effect = lower value
[19] = locus YDR137W, strain rgp1, stronger effect = lower value
[20] = locus YDR159W, strain sac3, stronger effect = lower value
[21] = locus YDR297W, strain sur2, stronger effect = lower value
[22] = locus YDR334W, strain swr1, stronger effect = lower value
[23] = locus YDR335W, strain msn5, stronger effect = lower value
[24] = locus YDR392W, strain spt3, stronger effect = lower value
[25] = locus YEL003W, strain gim4, stronger effect = lower value
[26] = locus YEL037C, strain rad23, stronger effect = lower value
[27] = locus YEL061C, strain CIN8 (second series), stronger effect = lower value
[28] = locus YER015W, strain faa2, stronger effect = lower value
[29] = locus YER016W, strain bim1, stronger effect = lower value
[30] = locus YER111C, strain swi4, stronger effect = lower value
[31] = locus YER155C, strain BEM2 (second series), stronger effect = lower value
[32] = locus YFR010W, strain ubp6, stronger effect = lower value
[33] = locus YGL167C, strain pmr1, stronger effect = lower value
[34] = locus YGL173C, strain kem1, stronger effect = lower value
[35] = locus YGL227W, strain vid30, stronger effect = lower value
[36] = locus YGL240W, strain doc1, stronger effect = lower value
[37] = locus YGL253W, strain hxk2, stronger effect = lower value
[38] = locus YHR013C, strain ard1, stronger effect = lower value
[39] = locus YHR027C, strain rpn1, stronger effect = lower value
[40] = locus YHR030C, strain SLT2, stronger effect = lower value
[41] = locus YHR079C, strain IRE1, stronger effect = lower value
[42] = locus YHR142W, strain chs7, stronger effect = lower value
[43] = locus YJL092W, strain hpr5, stronger effect = lower value
[44] = locus YJL095W, strain BCK1 (second series), stronger effect = lower value
[45] = locus YJL095W, strain BCK1, stronger effect = lower value
[46] = locus YJL115W, strain asf1, stronger effect = lower value
[47] = locus YJL129C, strain trk1, stronger effect = lower value
[48] = locus YJL154C, strain vps35, stronger effect = lower value
[49] = locus YJL164C, strain tpk1, stronger effect = lower value
[50] = locus YJL166W, strain qcr8, stronger effect = lower value
[51] = locus YJL187C, strain SWE1, stronger effect = lower value
[52] = locus YJR066W, strain TOR1, stronger effect = lower value
[53] = locus YKL160W, strain elf1, stronger effect = lower value
[54] = locus YKR026C, strain gcn3, stronger effect = lower value
[55] = locus YKR091W, strain srl3, stronger effect = lower value
[56] = locus YLL001W, strain dnm1, stronger effect = lower value
[57] = locus YLL026W, stronger effect = lower value
[58] = locus YLL041C, strain sdh2, stronger effect = lower value
[59] = locus YLR027C, strain aat2, stronger effect = lower value
[60] = locus YLR113W, strain HOG1, stronger effect = lower value
[61] = locus YLR221C, strain rsa3, stronger effect = lower value
[62] = locus YLR258W, strain gsy2, stronger effect = lower value
[63] = locus YLR262C, strain YPT6 (second series), stronger effect = lower value
[64] = locus YLR320W, strain mms22, stronger effect = lower value
[65] = locus YLR342W, strain FKS1, stronger effect = lower value
[66] = locus YLR357W, strain rsc2, stronger effect = lower value
[67] = locus YLR370C, strain arc18, stronger effect = lower value
[68] = locus YLR384C, strain iki3, stronger effect = lower value
[69] = locus YML120C, strain ndi1, stronger effect = lower value
[70] = locus YMR058W, strain fet3, stronger effect = lower value
[71] = locus YMR125W, strain sto1, stronger effect = lower value
[72] = locus YMR129W, stronger effect = lower value
[73] = locus YMR205C, strain PFK2, stronger effect = lower value
[74] = locus YMR231W, strain pep5, stronger effect = lower value
[75] = locus YNL071W, strain lat1, stronger effect = lower value
[76] = locus YNL183C, strain NPR1, stronger effect = lower value
[77] = locus YNL209W, strain ssb2, stronger effect = lower value
[78] = locus YNL248C, strain rpa49, stronger effect = lower value
[79] = locus YNL322C, strain KRE1 (second series), stronger effect = lower value
[80] = locus YNR049C, strain mso1, stronger effect = lower value
[81] = locus YOR001W, strain rrp6, stronger effect = lower value
[82] = locus YOR070C, strain gyp1, stronger effect = lower value
[83] = locus YOR080W, strain dia2, stronger effect = lower value
[84] = locus YOR083W, strain WHI5, stronger effect = lower value
[85] = locus YOR106W, strain vam3, stronger effect = lower value
[86] = locus YOR231W, strain MKK1, stronger effect = lower value
[87] = locus YOR265W, strain rbl2, stronger effect = lower value
[88] = locus YOR270C, strain vph1, stronger effect = lower value
[89] = locus YOR290C, strain snf2, stronger effect = lower value
[90] = locus YPL051W, strain arl3, stronger effect = lower value
[91] = locus YPL078C, strain atp4, stronger effect = lower value
[92] = locus YPL106C, strain sse1, stronger effect = lower value
[93] = locus YPL240C, strain hsp82, stronger effect = lower value
[94] = locus YPL256C, strain CLN2, stronger effect = lower value

Measured: normalized growth

CCN[C@@H]1C[C@H](N)[C@@H](O[C@H]2OC(CN)=CC[C@H]2N)[C@H](O)[C@H]1OC1OC[C@](C)(O)[C@H](NC)[C@H]1O (stereo not given in full)
inactive: [1] 0.983 | [2] 0.995 | [3] 1.01 | [4] 1 | [5] 1.02 | [6] 1 | [7] 0.996 | [8] 1.01 | [9] 1.01 | [10] 0.977 | [11] 1 | [12] 0.989 | [13] 0.994 | [14] 0.983 | [15] 1 | [16] 1.01 | [17] 0.985 | [18] 1.01 | [19] 0.96 | [20] 1.01 | locus YDR195W, strain ref2 0.993 | [21] 0.998 | [22] 0.979 | [23] 0.986 | [24] 0.998 | [25] 0.989 | [26] 0.948 | [27] 0.981 | [28] 1.02 | [29] 0.997 | [30] 0.994 | [31] 1.01 | [32] 0.975 | [33] 0.998 | [34] 1 | [35] 0.995 | [36] 1.01 | [37] 0.995 | [38] 1.02 | [39] 0.999 | [40] 0.97 | [41] 1.02 | [42] 0.946 | [43] 0.984 | [44] 1.01 | [45] 0.972 | [46] 0.998 | [47] 0.989 | [48] 0.996 | [49] 0.996 | [50] 1.01 | [51] 1 | [52] 0.947 | [53] 0.986 | [54] 0.978 | [55] 0.995 | [56] 0.981 | [57] 1.01 | [58] 0.988 | [59] 1.01 | [60] 0.953 | [61] 0.987 | [62] 1 | [63] 1 | [64] 1.01 | [65] 0.997 | [66] 0.986 | [67] 0.994 | [68] 1 | [69] 0.983 | [70] 0.986 | [71] 1 | [72] 0.994 | [73] 1.03 | [74] 1 | [75] 1 | [76] 0.935 | [77] 1 | [78] 0.949 | [79] 0.995 | [80] 0.995 | [81] 0.982 | [82] 0.996 | [83] 0.998 | [84] 0.995 | [85] 0.985 | [86] 0.986 | [87] 1 | [88] 0.939 | [89] 0.987 | [90] 1 | [91] 0.972 | [92] 1 | [93] 0.986 | [94] 0.963

CN[C@@H]1[C@@H](O)C(OC2[C@@H](N)C[C@@H](N)[C@H](O[C@H]3O[C@H](C(C)O)[C@@H](O)[C@H](O)[C@H]3N)[C@H]2O)OC[C@]1(C)O (stereo not given in full)
inactive: [1] 0.963 | [2] 0.984 | [3] 0.986 | [4] 0.978 | [5] 0.989 | [6] 0.973 | [7] 0.968 | [8] 0.991 | [9] 0.981 | [10] 0.969 | [11] 0.976 | [12] 0.985 | [13] 0.966 | [14] 0.978 | [15] 0.967 | [16] 0.997 | [17] 0.982 | [18] 0.969 | [19] 1.02 | [20] 0.969 | locus YDR195W, strain ref2 0.973 | [21] 0.979 | [22] 0.967 | [23] 0.979 | [24] 0.938 | [25] 0.982 | [26] 0.977 | [27] 0.985 | [28] 0.964 | [29] 0.981 | [30] 0.977 | [31] 0.966 | [32] 0.971 | [33] 0.977 | [34] 0.96 | [35] 0.98 | [36] 0.977 | [37] 0.963 | [38] 0.976 | [39] 0.977 | [40] 1.05 | [41] 1.05 | [42] 0.966 | [43] 0.96 | [44] 0.966 | [45] 0.989 | [46] 0.984 | [47] 0.97 | [48] 0.976 | [49] 0.984 | [50] 0.982 | [51] 0.988 | [52] 0.995 | [53] 0.988 | [54] 0.979 | [55] 0.971 | [56] 0.988 | [57] 0.971 | [58] 0.976 | [59] 0.973 | [60] 0.995 | [61] 0.974 | [62] 0.969 | [63] 1.02 | [64] 0.976 | [65] 0.972 | [66] 0.977 | [67] 0.962 | [68] 0.958 | [69] 0.981 | [70] 0.985 | [71] 0.975 | [72] 0.989 | [73] 1.01 | [74] 0.965 | [75] 0.975 | [76] 0.942 | [77] 0.994 | [78] 0.987 | [79] 0.967 | [80] 0.979 | [81] 0.969 | [82] 0.974 | [83] 0.975 | [84] 0.976 | [85] 0.964 | [86] 1.04 | [87] 0.983 | [88] 0.981 | [89] 0.954 | [90] 0.983 | [91] 0.995 | [92] 0.988 | [93] 0.977 | [94] 1.02
